Data reported in PubChem BioAssay (NCI).
This is part of a sample that, as a whole, favours compounds with a hit. Of some 79,000 tested, about 15% had one in any assay. The source made the active and inactive calls. Cut-off read from the data, not from the text of the source: active = growth inhibition above about 70%; inactive = the rest.

Assay: NCI Yeast Anticancer Drug Screen. Data for the sgs1 strain (AID 173);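 note: 0% = growth of vehicle-only control cultures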
Conditions: S. cerevisiae sgs1 mutant, stronger effect = higher value
Protocol: Growth inhibition of yeast strains with defined genetic alterations is measured as a screen for potential anti-cancer activity. Selected strains with alterations in DNA damage repair or cell cycle control were exposed to compounds and growth inhibition was measured relative to vehicle treated controls. The strain used in this assay is sgs1

Measured: growth inhibition

N=C1N=Nc2nc(C3(c4nc5n(c4O)C(=N)N=N5)Cc4ccccc4C3=O)c(O)n21 (stereo not given)
active: at 33.0 µM 74% | at 100.0 µM 95%
inactive: at 1.2 µM 4% | at 3.7 µM 10% | at 11.0 µM 21%

O=C1CC(=O)c2ccccc21
inactive: at 1.2 µM -1% | at 3.7 µM 2% | at 11.0 µM 6% | at 33.0 µM 18% | at 100.0 µM 57%

COC(=O)C1=C(C(=O)OC)C(C(=O)OC)C(C(=O)OC)C(C(=O)OC)(C(=O)OC)C(C(=O)OC)=C1C(=O)OC (stereo not given)
inactive: at 1.2 µM -18% | at 3.7 µM -11% | at 11.0 µM -7% | at 33.0 µM 18% | at 100.0 µM 60%

CCOC(=O)CC1(C(=O)OCC)c2[nH]c3ccccc3c2CCN1Cc1ccccc1 (stereo not given)
inactive: at 1.2 µM -4% | at 3.7 µM -7% | at 11.0 µM -5% | at 33.0 µM 0% | at 100.0 µM 40%

Nc1ccc(F)cc1S
active: at 100.0 µM 97%
inactive: at 1.2 µM -16% | at 3.7 µM -24% | at 11.0 µM -14% | at 33.0 µM 46%

Cc1c(C)c(C)c(CSC(=N)N)c(C)c1C
inactive: at 1.2 µM -51% | at 3.7 µM -34% | at 11.0 µM -34%
active: at 33.0 µM 84% | at 100.0 µM 98%

O=C(NCCCNCCN1C(=O)c2cccc3cc([N+](=O)[O-])cc(c23)C1=O)c1cc(-c2ccccc2)nc2ccccc12
inactive: at 1.2 µM -1% | at 3.7 µM 1% | at 11.0 µM 2% | at 33.0 µM 17%
active: at 100.0 µM 98%

Nc1nc2ccc(NCc3ccc(C(=O)NC(CCC(=O)O)C(=O)O)cc3)cc2c(=O)[nH]1 (stereo not given)
inactive: at 1.2 µM -3% | at 3.7 µM 9% | at 11.0 µM 6% | at 33.0 µM 6% | at 100.0 µM 51%
